Source: ChEMBL document CHEMBL3988442, “University of Dundee, Small-Polar-MMV Screening Library” (2021)
For some assays here: Results with a measured potency or affinity are listed apart.

Key:
Parameters in all cases: scale not given: direction of the effect not stated beside the values
[1] = target: Protein translocase subunit SecA (Escherichia coli (strain K12)) (UniProt P10408); assay: Assay to Identify E. coli SecA ATPase Inhibitors; format: functional; settings: 30 µM
[2] = target: T1, Ubiquitin-activating enzyme e1, putative (Leishmania donovani (strain BPK282A1)) (UniProt E9BSI1); assay: Leishmania donovani Ubiquitin Activating Enzyme (LdE1); format: functional; settings: 30 µM
T1 sequence (whole entry): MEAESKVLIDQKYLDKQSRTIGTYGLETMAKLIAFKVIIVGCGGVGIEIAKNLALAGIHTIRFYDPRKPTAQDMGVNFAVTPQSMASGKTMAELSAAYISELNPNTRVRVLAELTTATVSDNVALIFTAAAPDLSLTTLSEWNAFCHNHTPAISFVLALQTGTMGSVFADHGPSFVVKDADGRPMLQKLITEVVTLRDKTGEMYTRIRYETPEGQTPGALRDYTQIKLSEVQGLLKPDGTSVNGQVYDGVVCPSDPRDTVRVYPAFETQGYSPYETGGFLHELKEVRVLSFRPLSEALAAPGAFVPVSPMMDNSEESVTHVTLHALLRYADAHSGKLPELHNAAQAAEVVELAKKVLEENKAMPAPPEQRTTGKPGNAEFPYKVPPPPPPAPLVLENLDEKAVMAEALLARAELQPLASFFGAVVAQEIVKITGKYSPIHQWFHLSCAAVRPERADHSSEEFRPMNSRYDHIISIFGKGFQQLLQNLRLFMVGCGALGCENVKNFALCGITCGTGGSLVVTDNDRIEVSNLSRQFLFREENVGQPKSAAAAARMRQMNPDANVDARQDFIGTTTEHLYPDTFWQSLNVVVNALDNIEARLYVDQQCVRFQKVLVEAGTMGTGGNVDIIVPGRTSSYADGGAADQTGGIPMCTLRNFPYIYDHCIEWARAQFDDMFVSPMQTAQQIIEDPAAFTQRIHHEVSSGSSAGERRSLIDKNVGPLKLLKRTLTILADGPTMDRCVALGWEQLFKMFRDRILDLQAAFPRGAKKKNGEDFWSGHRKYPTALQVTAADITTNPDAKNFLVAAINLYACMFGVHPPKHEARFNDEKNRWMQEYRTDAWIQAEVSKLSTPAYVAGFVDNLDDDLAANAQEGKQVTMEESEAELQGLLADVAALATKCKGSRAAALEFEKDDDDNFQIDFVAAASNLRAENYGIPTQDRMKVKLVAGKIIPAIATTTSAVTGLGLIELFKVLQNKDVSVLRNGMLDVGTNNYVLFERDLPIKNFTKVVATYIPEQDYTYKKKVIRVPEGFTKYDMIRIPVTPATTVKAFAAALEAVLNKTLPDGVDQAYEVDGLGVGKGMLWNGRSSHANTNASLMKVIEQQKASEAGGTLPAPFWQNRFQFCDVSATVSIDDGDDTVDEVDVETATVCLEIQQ

[3] = target: Sialic acid-binding Ig-like lectin 9 (Homo sapiens) (UniProt Q9Y336); assay: Hs-Siglec9 ALPHAscreen SOP 20170721; settings: 10 µM
Chain of Sialic acid-binding Ig-like lectin 9 (Homo sapiens) (Q9Y336 whole entry): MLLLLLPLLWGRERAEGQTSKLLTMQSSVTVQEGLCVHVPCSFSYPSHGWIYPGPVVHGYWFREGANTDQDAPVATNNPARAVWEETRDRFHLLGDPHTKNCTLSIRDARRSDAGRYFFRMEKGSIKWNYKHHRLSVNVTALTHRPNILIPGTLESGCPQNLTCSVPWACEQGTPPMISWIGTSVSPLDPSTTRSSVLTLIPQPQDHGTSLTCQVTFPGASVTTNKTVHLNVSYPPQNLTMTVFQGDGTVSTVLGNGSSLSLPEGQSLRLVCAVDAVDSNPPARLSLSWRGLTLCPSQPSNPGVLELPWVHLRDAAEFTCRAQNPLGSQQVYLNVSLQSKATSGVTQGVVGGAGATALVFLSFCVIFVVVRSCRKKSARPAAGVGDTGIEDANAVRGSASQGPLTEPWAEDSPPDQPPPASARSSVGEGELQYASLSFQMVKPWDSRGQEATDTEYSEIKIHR

[4] = system: Trypanosoma cruzi; assay: Trypanosoma cruzi phosphomannomutase and mannose-1-phosphate guanylyltransferase assay; format: functional; settings: 10 µM
[5] = target: T2, Arginase-2, mitochondrial (Homo sapiens) (UniProt P78540); assay: in vitro enzyme assay to detect the production of urea directly proportional to the activity of Arginase II; format: functional; settings: 33.3 µM; further: in the data most compounds retested in dose-response had high values
T2 sequence (whole entry): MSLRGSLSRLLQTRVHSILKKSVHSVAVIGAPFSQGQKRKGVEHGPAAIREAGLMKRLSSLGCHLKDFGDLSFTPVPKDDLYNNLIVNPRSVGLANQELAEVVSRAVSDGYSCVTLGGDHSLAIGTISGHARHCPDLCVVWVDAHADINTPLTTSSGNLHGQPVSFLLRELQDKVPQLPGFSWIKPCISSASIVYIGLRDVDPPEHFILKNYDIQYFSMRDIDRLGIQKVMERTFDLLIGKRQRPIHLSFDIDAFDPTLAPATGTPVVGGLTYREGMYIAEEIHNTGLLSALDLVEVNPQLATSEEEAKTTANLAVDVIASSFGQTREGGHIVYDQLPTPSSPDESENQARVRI

[6] = target: T3, Proteasome subunit beta (Trypanosoma cruzi) (UniProt O96673); assay: Trypanosoma cruzi proteasome chymotrypsin-like activity (TcProtChymo) assay.; further: in the data most compounds retested in dose-response had high values; format: functional; settings: 9.37 µM
T3 sequence (whole entry): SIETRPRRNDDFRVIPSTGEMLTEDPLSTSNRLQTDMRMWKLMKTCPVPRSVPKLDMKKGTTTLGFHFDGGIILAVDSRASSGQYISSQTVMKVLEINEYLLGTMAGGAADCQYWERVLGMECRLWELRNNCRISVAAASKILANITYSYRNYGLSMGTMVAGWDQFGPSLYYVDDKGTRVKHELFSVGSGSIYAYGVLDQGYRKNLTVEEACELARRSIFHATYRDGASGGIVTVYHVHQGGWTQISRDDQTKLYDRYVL

[7] = species: Homo sapiens; assay: To identify inhibition of the IFN signalling (Jak-Stat) pathway via expression of an eGFP reporter gene under the control of an IFN-stimulated response element (ISRE) containing MxA promoter.; format: functional; settings: 30 µM
[8] = target: T4, Tyrosyl-tRNA synthetase, putative (Trypanosoma cruzi (strain CL Brener)) (UniProt Q4DSP6); assay: Trypanosoma cruzi tyrosyl tRNA synthetase (TcYRS) _High Tyrosine SOP; format: functional; settings: 30 µM; further: in the data most compounds retested in dose-response had high values
T4 sequence (whole entry): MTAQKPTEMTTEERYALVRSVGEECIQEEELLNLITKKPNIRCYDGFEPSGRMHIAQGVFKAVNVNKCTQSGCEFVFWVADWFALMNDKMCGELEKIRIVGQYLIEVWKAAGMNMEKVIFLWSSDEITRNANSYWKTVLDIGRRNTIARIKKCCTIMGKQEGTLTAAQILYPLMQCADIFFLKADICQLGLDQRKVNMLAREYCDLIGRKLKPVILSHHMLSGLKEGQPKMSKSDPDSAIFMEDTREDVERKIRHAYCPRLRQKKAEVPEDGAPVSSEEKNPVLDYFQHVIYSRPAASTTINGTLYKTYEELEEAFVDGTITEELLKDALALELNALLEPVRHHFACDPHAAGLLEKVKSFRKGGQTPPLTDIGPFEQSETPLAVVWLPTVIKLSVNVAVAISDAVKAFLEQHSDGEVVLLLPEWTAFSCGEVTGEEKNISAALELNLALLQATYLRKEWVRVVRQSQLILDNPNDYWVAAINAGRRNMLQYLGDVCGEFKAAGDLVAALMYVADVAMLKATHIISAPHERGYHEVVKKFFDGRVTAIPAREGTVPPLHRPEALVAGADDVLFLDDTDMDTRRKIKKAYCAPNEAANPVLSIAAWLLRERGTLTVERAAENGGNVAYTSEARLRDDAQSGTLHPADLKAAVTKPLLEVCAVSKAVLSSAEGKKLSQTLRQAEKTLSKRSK

[9] = target: T4, Tyrosyl-tRNA synthetase, putative (Trypanosoma cruzi (strain CL Brener)); assay: Trypanosoma cruzi tyrosyl tRNA synthetase (TcYRS) SOP; format: functional; settings: 30 µM
[10] = target: Chromo domain-containing protein 1 (Saccharomyces cerevisiae (strain ATCC 204508 / S288c) (Baker's yeast)) (UniProt P32657); assay: ScCHD-1 Enzyme Inhibition Assay; format: functional; settings: 30 µM; further: in the data most compounds retested in dose-response had high values
Chain of Chromo domain-containing protein 1 (Saccharomyces cerevisiae (strain ATCC 204508 / S288c) (Baker's yeast)) (P32657 whole entry, the tested form may be a part): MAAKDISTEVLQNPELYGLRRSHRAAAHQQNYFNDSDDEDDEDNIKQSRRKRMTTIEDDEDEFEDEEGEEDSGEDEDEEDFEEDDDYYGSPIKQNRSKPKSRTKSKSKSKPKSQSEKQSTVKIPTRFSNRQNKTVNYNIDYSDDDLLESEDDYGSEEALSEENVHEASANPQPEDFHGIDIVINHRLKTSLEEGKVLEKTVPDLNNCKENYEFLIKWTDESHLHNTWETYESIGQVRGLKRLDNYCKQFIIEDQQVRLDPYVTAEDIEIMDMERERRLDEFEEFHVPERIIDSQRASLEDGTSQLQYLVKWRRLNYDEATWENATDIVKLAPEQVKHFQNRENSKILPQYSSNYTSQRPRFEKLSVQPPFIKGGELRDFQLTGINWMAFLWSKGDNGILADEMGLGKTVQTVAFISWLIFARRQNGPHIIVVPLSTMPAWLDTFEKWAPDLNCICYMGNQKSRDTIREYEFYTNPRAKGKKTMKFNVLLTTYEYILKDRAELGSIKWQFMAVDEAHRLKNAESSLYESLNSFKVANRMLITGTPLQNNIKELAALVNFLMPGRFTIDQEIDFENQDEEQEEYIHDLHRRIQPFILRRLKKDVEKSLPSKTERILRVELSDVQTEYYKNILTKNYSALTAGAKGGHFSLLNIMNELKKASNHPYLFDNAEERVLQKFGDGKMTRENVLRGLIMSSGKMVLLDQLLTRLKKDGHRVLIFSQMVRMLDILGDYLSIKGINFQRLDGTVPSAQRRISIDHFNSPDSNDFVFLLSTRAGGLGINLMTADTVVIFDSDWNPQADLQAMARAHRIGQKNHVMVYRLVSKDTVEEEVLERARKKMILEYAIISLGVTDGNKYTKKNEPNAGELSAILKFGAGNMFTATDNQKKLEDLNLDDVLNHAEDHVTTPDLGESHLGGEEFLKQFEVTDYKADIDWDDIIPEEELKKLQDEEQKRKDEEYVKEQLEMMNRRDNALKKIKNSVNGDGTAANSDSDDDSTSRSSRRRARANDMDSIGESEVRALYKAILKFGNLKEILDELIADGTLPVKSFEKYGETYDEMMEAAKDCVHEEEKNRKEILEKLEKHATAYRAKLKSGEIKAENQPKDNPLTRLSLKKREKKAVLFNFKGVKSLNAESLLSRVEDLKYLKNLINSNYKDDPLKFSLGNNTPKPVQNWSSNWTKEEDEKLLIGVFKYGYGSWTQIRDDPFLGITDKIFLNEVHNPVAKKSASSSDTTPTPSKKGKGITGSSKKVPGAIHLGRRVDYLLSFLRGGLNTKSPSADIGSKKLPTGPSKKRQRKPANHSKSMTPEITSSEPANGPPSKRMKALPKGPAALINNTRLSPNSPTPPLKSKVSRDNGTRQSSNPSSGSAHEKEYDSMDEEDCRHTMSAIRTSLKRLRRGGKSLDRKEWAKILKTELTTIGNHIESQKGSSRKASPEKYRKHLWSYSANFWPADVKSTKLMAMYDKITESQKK

Chain of Protein translocase subunit SecA (Escherichia coli (strain K12)) (P10408 whole entry): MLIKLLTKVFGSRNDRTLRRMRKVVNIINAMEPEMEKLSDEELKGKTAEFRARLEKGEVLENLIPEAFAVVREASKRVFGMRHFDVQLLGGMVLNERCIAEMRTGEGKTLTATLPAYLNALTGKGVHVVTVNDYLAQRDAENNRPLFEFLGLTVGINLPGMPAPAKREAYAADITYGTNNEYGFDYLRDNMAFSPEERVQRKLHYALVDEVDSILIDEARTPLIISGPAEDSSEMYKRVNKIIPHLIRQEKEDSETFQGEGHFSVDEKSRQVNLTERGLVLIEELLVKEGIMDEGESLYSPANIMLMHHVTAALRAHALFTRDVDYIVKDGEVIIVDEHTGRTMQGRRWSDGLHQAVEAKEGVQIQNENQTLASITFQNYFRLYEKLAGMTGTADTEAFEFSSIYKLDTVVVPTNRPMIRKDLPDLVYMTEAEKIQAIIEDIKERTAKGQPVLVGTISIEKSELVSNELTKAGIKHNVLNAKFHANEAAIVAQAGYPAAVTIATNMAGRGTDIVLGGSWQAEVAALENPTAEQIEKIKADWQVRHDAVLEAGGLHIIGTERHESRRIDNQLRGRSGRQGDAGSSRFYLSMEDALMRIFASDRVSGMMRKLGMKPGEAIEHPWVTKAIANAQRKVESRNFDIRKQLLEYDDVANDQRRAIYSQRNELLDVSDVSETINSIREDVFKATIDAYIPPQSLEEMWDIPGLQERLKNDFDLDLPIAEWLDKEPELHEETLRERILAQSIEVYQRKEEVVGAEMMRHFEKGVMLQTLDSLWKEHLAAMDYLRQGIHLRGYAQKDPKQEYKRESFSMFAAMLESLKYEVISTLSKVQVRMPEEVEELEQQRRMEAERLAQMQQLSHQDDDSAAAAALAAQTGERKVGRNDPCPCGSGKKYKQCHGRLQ

SMILES | Percent Effect [1] | Percent Effect [2] | Percent Effect [3] | Percent Effect [4] | Percent Effect [5] | Percent Effect [6] | Percent Effect [7] | Percent Effect [8] | Percent Effect [9] | Percent Effect [10]
COc1cccc(-n2nnc(C(=O)N3CCCC3)c2C)c1 | -0.683% | 10.3% | -7.88% | 2.72% | 4.92% | 7.25% | 6.63% | 7.18% | 13.2% | -3.38%
CN(C)CCN1C(=O)CCC12CCN(C(=O)c1cccnc1)CC2 | -1.32% | 3.9% | -3.7% | -0.75% | 0.457% | 5.75% | 3.46% | 1.93% | 2.5% | -20.4%
CS(=O)(=O)N1CCC(NC(=O)COc2ccc(Cl)c(Cl)c2)CC1 | -0.592% | 15.6% | -0.737% | -2.24% | -2.66% | 3.86% | 10.2% | 13.7% | 28.2% | -8.55%
COCCN1CCN(Cc2cccc(C(=O)N(C)C)c2)CC1C (stereo not given) | -1.22% | 18.7% | -4.75% | -1.61% | 2.66% | 7.72% | 6.69% | 3.68% | 7.69% | -8.7%
CC(C)CN1CCN(C)C2(CCN(Cc3ccsc3)CC2)C1=O | -3.52% | 6.49% | -3% | 0.188% | 1.83% | -2.49% | -6.74% | 7.73% | 10% | 1.23%
O=C(Cc1cn2ccsc2n1)N1CCCC(n2cncn2)C1 (stereo not given) | -3.72% | 12.8% | -3.95% | -4.22% | -5.74% | 13.9% | 31.1% | 4.31% | 13.2% | -5.26%
O=C(Cc1ccccc1Cl)N1CCCC(n2cncn2)C1 (stereo not given) | -7.8% | 5.13% | 0.737% | -2.91% | 4.51% | -2.65% | 22.2% | 2.39% | 8.43% | 1.66%
Cc1noc(C)c1C(=O)NCc1ccc(N2CCOC(C)C2)nc1 (stereo not given) | -2.58% | 21.3% | -1.63% | -0.402% | -0.887% | 12.5% | 9.59% | 2.63% | 15.4% | -13.6%
O=C(c1ccncc1)N1CCC2(CC1)CC(Oc1cccnc1)CO2 (stereo not given) | -6.1% | -16.9% | 6.5% | 2.43% | -2.02% | 5.91% | -1.58% | 3.68% | 2.56% | -0.282%
CCc1[nH]ncc1C(=O)N1CCCC(n2cccn2)C1 (stereo not given) | -3.15% | 13.3% | 7.05% | -2.21% | 4.88% | 7.38% | -9.13% | 4.74% | 15.4% | -7.04%
CC(C)c1noc(CCC(=O)NCC2CCOC2)n1 (stereo not given) | -1.25% | 0% | -0.749% | 0.602% | -5.32% | 10.8% | 2.04% | 8.95% | 17.9% | -9.05%
COc1cc(C)c(S(=O)(=O)NCc2cccnc2N(C)C)c(C)c1 | 0.224% | 23.4% | -2.16% | 0% | -5.53% | 19.8% | 52.1% | 4.9% | 28.2% | -10.7%
COCCN1C(=O)CCC12CCN(C(=O)NC(C)C)CC2 | -5.46% | 3.9% | -2.04% | -0.938% | -0.457% | -2.66% | 19.9% | 1.93% | -10% | -3.15%
CN(C)CC1CN(Cc2ccsc2)Cc2nccn2C1 (stereo not given) | -3.4% | 6.49% | -4.24% | -1.85% | 3.24% | 18.4% | -9.26% | 8.95% | 12.8% | 6.09%
